“And” between values parts separate entries of the source, which are not always exact repeats. Equal entries are not always repeated. Inconclusive results are not listed. Entries that show only a call come without a potency. The source made the active and inactive calls. Calls follow the shape of the full dose curve.
Test: qHTS assay for small molecule disruptors of the mitochondrial membrane potential - cell viability (AID 720634); also: nearly all actives have a fitted effect of over 20% in size
Conditions: HepG2 viability, ATP luminescence (CellTiter-Glo), 1 h; series mostly up to 83.2 µM
Text: U.S. Tox21 Program National Center for Advancing Translational Sciences [NCATS] NIH Chemical Genomics Center [NCGC] U.S. Environmental Protection Agency [EPA] National Institutes of Environmental Health Sciences [NIEHS] National Toxicology Program [NTP] U.S. Food and Drug Administration [FDA] Tox21 Assay Overview: Mitochondrial membrane potential (MMP), one of the parameters for mitochondrial function, is generated by mitochondrial electron transport chain that creates an electrochemical gradient by a series of redox reactions. This gradient drives the synthesis of ATP, a crucial molecule for various cellular processes. Measuring MMP in living cells is commonly used to assess the effect of chemicals on mitochondrial function; decreases in MMP can be detected using lipophilic cationic fluorescent dyes. […] The dye accumulates in the mitochondria of healthy cells as aggregates, with red fluorescence. The mitochondrial potential decreases and the dye could not accumulate in the mitochondria and remains in the cytoplasm in monomers, with green fluorescence. In addition to the mitochondrial potential assay, these cells were also used to test the cytotoxicity by determining the cell viability in the culture based on the quantitation of ATP present. The cytotoxicity was measured in the same assay well of MMP assay.
Tox21 Assay Protocol Summary: 2,000 HepG2 cells in 5 uL/well were dispensed into black, clear-bottom 1536-well plates using a Multidrop Combi (Thermo Scientific) dispenser. The assay plates were incubated for an overnight at 37 C to allow cells to attach to the wells, followed by the transfer of 23 nL compound or DMSO vehicle by a pin tool (Kalypsys). The plates were incubated for 1 hr at 37 C and 5% CO2, followed by the addition of 5 uL of 2X m-MPI dye into each well using Flying Reagent Dispenser (Aurora Discovery) and then CellTiter-Glo reagent was added at 4 uL/well and incubated 30 min at room temperature. Then luminescence intensity was quantified on a ViewLux CCD-based plate reader.
Potency is read from the fitted curve at half-maximal effect.

| Compound | Potency |
| --- | --- |
| CC(C)(C)OOC(C)(C)C | inactive |
| Cc1ccccc1O | inactive |
| Cc1ccc(N)cc1Cl | inactive |
| O=C(NC(=O)c1c(F)cccc1F)Nc1cc(Cl)c(OC(F)(F)C(F)C(F)(F)F)cc1Cl (stereo not given) | 6.68 µM (active) and 7.7 µM (active) |
| c1ccc(OP(Oc2ccccc2)Oc2ccccc2)cc1 | inactive |
| CC(C)(Cl)Cl | inactive |
| CN(C)CCO | inactive |
| CCCCCOC(=O)c1ccccc1C(=O)OCCCCC | inactive |
| Cn1cc(-c2ccccc2)c(=O)c(-c2cccc(C(F)(F)F)c2)c1 | inactive |
| CCCC1COC(Cn2cncn2)(c2ccc(Cl)cc2Cl)O1 (stereo not given) | inactive |
| c1ccc2c(c1)Oc1ccccc1O2 | inactive |
| O=Cc1cccc(Oc2ccccc2)c1 | inactive |
| C=CC(N)=O | inactive |
| O=NN1CCCCCCC1 | inactive |
| COc1ccc2c3c1O[C@H]1[C@@H](O)C=C[C@H]4[C@@H](C2)N(C)CC[C@@]341 | inactive |
| CCCCN(CC)C(=O)SCCC | inactive |
| BrCCBr | inactive |
| Clc1cccc(Cl)c1Cl | inactive |
| C#CCN(C)[C@H](C)Cc1ccccc1 | inactive |
| CC(C)NC(=O)N1CC(=O)N(c2cc(Cl)cc(Cl)c2)C1=O | inactive |

| Compound | Potency |
| --- | --- |
| C=CCO | inactive |
| O=c1[nH]c2ccccc2c(=O)o1 | inactive |
| ClCCBr | inactive |
| CC(=O)C=C(C)C | inactive |
| CCN(CC)CCO | inactive |
| O=NN1CCCC1 | inactive |
| C=C(C)CCl | inactive |
| O=S(=O)(c1ccc(O)cc1)c1ccc(O)cc1 | inactive |
| CCC[N+](=O)[O-] | inactive |
| CCNc1nc(NC(C)C)nc(SC)n1 | inactive |
| CN1C(=O)CN=C(c2ccccc2)c2cc(Cl)ccc21 | inactive |
| O=c1[nH]c(=O)[nH]c(=O)[nH]1 | inactive |
| CC(C)(C)OOC(=O)c1ccccc1 | inactive |
| c1cc2c3c(cccc3c1)CC2 | inactive |
| CC(NC(C)(C)C)C(=O)c1cccc(Cl)c1 (stereo not given) | inactive |
| Nc1ccc(Cc2ccc(N)cc2)cc1 | inactive |
| CCN(CC)c1ccccc1 | inactive |
| COP(N)(=O)SC (stereo not given) | inactive |
| Oc1ccccc1Cl | inactive |
| CN(C)N=O | inactive |

Source: PubChem BioAssay (Tox21)
